Screening data deposited in PubChem by National Center for Advancing Translational Sciences (NCATS).
Rows were chosen to be rich in hits. Some 6.5% of all compounds tested hit in one or more screens of this group.
HT1080NT lethal: kills 2HG-producing HT-1080-NT fibrosarcoma cells; AID 686970; Potency, µM (titrated, usually from 46.1 µM), actives largely listed as cytotoxic; 360,000 tested, 1.6% active; HT-1080-NT fibrosarcoma viability, CellTiter-Glo ATP luminescence, 48 h;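 further: NT is the 2HG producing partner of a matched IDH1 knockdown line; nearly all actives have a fitted effect of over 55% in size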
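Compounds were tested in concentration-response format on HT-1080-NT cells for 48 hours at 37 degrees C. Cell viability came from CellTiter-Glo luminescence; curves were classified by r2, response magnitude and activity.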
TGFb SMAD3 inh: blocks TGF-b signaling; HepG2 CAGA-GFP TGF-b/SMAD3 reporter, GFP fluorescence, 18 h; TGF-beta stimulated, 500 pg/mL final; Potency, µM (doses to about 46.1 µM), most hits filed as inhibitors; 410,000 tested, 1.2% active; AID 588855; further: nearly all actives have a fitted effect of over 65% in size
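HEPG2 CAGA-GFP, 1000 cells/well; 2 h settle, 37 C; cpd via pin tool; TGF-b 500 pg/mL final; 18 h, 37 C; GFP imaging ex488/em500-530; %Activity normalised to -TGF-b and +DMSO controls; CRC fit, curve class.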
HepG2 viability: HepG2 cytotoxicity, counter-screen for TGF-b inhibitors | HepG2 CAGA-GFP viability, ATP luminescence, 18 h | Potency, µM (top dose mostly 46.1 µM), usual class: cytotoxic | 410,000 tested, 0.76% active
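CellTiter-Glo luminescence gave cytotoxicity after 18 hours at 37 degrees C. The cells were HepG2 CAGA-GFP in 1% FBS DMEM, stimulated with 500 pg/mL TGF-beta after compound addition. %Activity was normalised to no-cell wells (complete cell-killing) and DMSO (no toxicity), and curves were fitted and classified.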
IL1B secr inh: inflammasome signaling inhibition, IL-1 beta readout | AID 743279 | 360,000 tested, 4.7% active | THP-1 LPS/ATP IL-1B secretion, AlphaLISA, 16 h; active compounds read low | activity change, % at 57.5 µM; in the data active means activity change below about -50%; inconclusive means mostly about -30% to -49%
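Secreted IL-1B measured by AlphaLISA bead assay after 16 h compound exposure of THP-1 cells; compounds (final up to 57.5 uM) added 1 h before LPS (250 ng/mL) and ATP (1.25 mM) stimulation; lower signal means less secretion.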
Giardia kill: kills Giardia lamblia; activity change, % at 7.66 µM, hits read low; 340,000 tested, 0.15% active; Giardia lamblia trophozoite viability; in the data active means activity change below about -80%; inconclusive means between about -30% and that limit;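 further: parasites exposed to compound for two days anaerobically before the ATP read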
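Trophozoite viability was measured as ATP-dependent luminescence, read 15-30 min after reagent addition. Before that, parasites at 100 cells/well were exposed to compounds for 48 h, anaerobically, at 37 deg C.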
HT1080 IDH1KD tx: toxicity to HT-1080 IDH1 knockdown cells (counter line). HT-1080 IDH1 knockdown viability, ATP luminescence, 48 h. Potency, µM (doses to about 46.1 µM), actives largely listed as cytotoxic. 360,000 tested, 2% active. AID 686971
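Knockdown cells (IDH1KD HT-1080) received compounds 2 h after plating at 750 cells/well and were kept 48 h at 37 °C in 5% FBS RPMI. A CellTiter-Glo luminescence read gave % activity for curve fitting.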
Of the large screens only hits and unclear results are named; the others gave an inactive call. Unless noted, the call rests on the fitted dose curve; in most records, active means well fitted curve in the direction sought with a large enough effect; inconclusive means small, poorly fitted or top-dose-only effect, or another doubt; inactive means no such curve, though single readings can be large; an effect the other way counts as inactive or inconclusive.

CCOC(=O)c1ccc2ncc(C(=O)OCC)c(Nc3ccc(N4CCOCC4)cc3)c2c1	HT1080NT lethal inconclusive, TGFb SMAD3 inh inconclusive, HT1080 IDH1KD tx inconclusive
CN(C)c1ccc(NC(=O)COC(=O)c2ccc3c(c2)OCO3)cc1	HT1080 IDH1KD tx inconclusive
O=C(N/N=C/c1ccccn1)c1cccc([N+](=O)[O-])c1	IL1B secr inh -95.7, HT1080 IDH1KD tx inconclusive
COc1ccc2[nH]c3c(NCCC4=CCCCC4)ncnc3c2c1	HT1080NT lethal 29µM, TGFb SMAD3 inh inconclusive, IL1B secr inh -105, HT1080 IDH1KD tx 16µM
CC(C)CNC(=O)c1cc(-c2ccco2)on1	none
COc1cc(C(=O)NCCOc2cc(C)ccc2C(C)C)cc(OC)c1OC	HT1080NT lethal inconclusive, TGFb SMAD3 inh inconclusive, IL1B secr inh -63, HT1080 IDH1KD tx inconclusive
CC(C)(C)c1ccc(-c2nnc(SCCC#N)n2C2CCCC2)cc1	HT1080NT lethal inconclusive, TGFb SMAD3 inh inconclusive, IL1B secr inh -51, HT1080 IDH1KD tx inconclusive
O=C1CC(c2cccc(F)c2)SC(N(c2ccccc2)c2ccccc2)=N1 (configuration not stated)	HT1080 IDH1KD tx inconclusive
O=C(NS(=O)(=O)c1ccc(Cl)cc1)c1ccccc1	none
CC(C)n1cnc2c(Nc3cccc(Cl)c3)nc(NCCCO)nc21	TGFb SMAD3 inh inconclusive, IL1B secr inh -95, HT1080 IDH1KD tx inconclusive
O=C(c1nc[nH]c1C(=O)N1CCN(c2ccccc2)CC1)N1CCN(c2ccccc2)CC1	none
CC(C)CN(C(=O)COC(=O)CSc1ccccc1)c1c(N)n(Cc2ccccc2)c(=O)[nH]c1=O	none
CC(=O)N(Cc1c(C)nn(-c2ccccc2)c1Cl)c1ccc(Cl)cc1	none
CCOC(=O)c1cc2c(ccn2C)n1CC(=O)N(Cc1ccccc1)c1ccccc1	TGFb SMAD3 inh inconclusive, IL1B secr inh -72
C/C(Cl)=C/Cc1c(C)[nH]c2c(ccc3ccccc32)c1=O	none
C[C@@H]1CN([C@H](C)CO)C(=O)c2c(c3ccccc3n2C)-c2ccccc2CO[C@H]1CN(C)Cc1ccc2c(c1)OCCN2C	none (no result: Giardia kill)
Cc1ccc(-n2c(CCc3ccccc3)nnc2SCC(=O)NCc2ccccc2)cc1C	TGFb SMAD3 inh inconclusive, IL1B secr inh -57
COc1cc(-c2c(-c3cc(OC)c(OC)c(OC)c3)noc2C)ccc1F	HT1080NT lethal 0.13µM, TGFb SMAD3 inh inconclusive, HT1080 IDH1KD tx 0.33µM
CCOc1ccccc1C(=O)N1CCN(c2cccc(Cl)c2)CC1	HT1080NT lethal 0.25µM, TGFb SMAD3 inh inconclusive, HT1080 IDH1KD tx 0.11µM
O=C(NC1CC2CCCC(C1)N2Cc1ccc(F)cc1)c1ccc(F)cc1 (configuration not stated)	none
O=C(NC1CCNCC1)C1CCCCC1	none
CC(C)C(N)c1csc(NC(=O)Nc2ccccc2C(C)(C)C)n1 (configuration not stated)	HT1080NT lethal inconclusive, TGFb SMAD3 inh inconclusive, IL1B secr inh -60, HT1080 IDH1KD tx inconclusive (no result: Giardia kill)
Cc1ccc(C)c(NS(=O)(=O)c2cc(C(N)=O)ccc2C)c1	none
C#C[C@]1(O)CC[C@H]2[C@@H]3CCc4cc(O)ccc4[C@H]3CC[C@@]21C	HT1080NT lethal 9.2µM, HT1080 IDH1KD tx 21µM
COc1ccc(C2CC(c3ccccc3)=NN2C(=O)COC(=O)C2(C)CC2(Cl)Cl)cc1 (configuration not stated)	IL1B secr inh -68
COc1ccccc1CCc1nnc(CCC(=O)NCCC2CCCCO2)o1 (configuration not stated)	none (no result: Giardia kill)
CCOC(=O)N1CCN(CC(O)COc2ccc(OC)cc2C(C)(C)C)CC1 (configuration not stated)	none
COc1cccc(CN2CCN(C(=O)c3cccc(OC)c3)CC2)c1	none
CCn1nnnc1NCc1ccc(SC)cc1	IL1B secr inh -77
Cn1cnnc1Sc1cc(N2CCN(S(=O)(=O)c3ccccc3)CC2)ccc1[N+](=O)[O-]	none
Cc1cc(SCC(=O)Nc2cccc(S(N)(=O)=O)c2)c(C)cc1Br	TGFb SMAD3 inh inconclusive
COc1ccc(C(=O)/C=C/c2ccc(O)cc2)c2c1CC(O)C(C)(C)O2 (configuration not stated)	IL1B secr inh -93
COc1ccc(CN=Cc2[nH]c3ccc(Br)c(Cl)c3c2O)cc1	HT1080NT lethal inconclusive, HT1080 IDH1KD tx 10µM
Brc1ccc(-c2csc(NNC3=NCCCCC3)n2)cc1	IL1B secr inh -53
O=C(c1ccncc1)N1CCN(C(=O)c2ccco2)CC1	none
Cc1ccc(Nc2nc3ccccc3[nH]2)nc1	IL1B secr inh -52.9
CCCOP(=O)(OCCC)c1c([N+](=O)[O-])cc(C(F)(F)F)cc1[N+](=O)[O-]	HT1080NT lethal inconclusive, TGFb SMAD3 inh inconclusive, IL1B secr inh -73, Giardia kill inconclusive, HT1080 IDH1KD tx inconclusive
O=S(=O)(NCc1ccccc1)c1ccc(NC(=S)NCc2ccco2)cc1	TGFb SMAD3 inh inconclusive, HepG2 viability 11µM
Cc1ccc(CN(Cc2ccccn2)C(=O)Nc2ccc(C)c(C)c2)cc1	IL1B secr inh -58, HT1080 IDH1KD tx inconclusive
CCC(c1nnnn1CCc1ccccc1)N(Cc1ccco1)Cc1cc2c(C)ccc(C)c2[nH]c1=O (configuration not stated)	TGFb SMAD3 inh inconclusive, IL1B secr inh inconclusive
N#Cc1nc(NCC(F)F)nc(Nc2cc(F)cc(F)c2)n1	TGFb SMAD3 inh 15.8µM (no result: HT1080NT lethal, IL1B secr inh, HT1080 IDH1KD tx)
CO/N=C/c1cccn1-c1nccc(N(C)C)c1C#N	none
COc1ccc(CN2CCN(C(=O)c3ccc(S(=O)(=O)NCc4ccco4)cc3)CC2)cc1F	none
CCN(CC)S(=O)(=O)c1cc(NC(=O)CNc2cccc(S(=O)(=O)N3CCCC3)c2)ccc1C	HT1080NT lethal 4.6µM, TGFb SMAD3 inh inconclusive, IL1B secr inh inconclusive
COc1ccc(S(=O)(=O)N2CCN(C(=O)c3cc(-c4ccc(C)cc4)n[nH]3)CC2)cc1	IL1B secr inh -83
O=C(OC(C(=O)NCc1cccs1)c1ccccn1)c1cccs1 (configuration not stated)	none
CC(=O)Nc1ccc(Nc2cc(C)nc3c(-c4ccccc4)cnn23)cc1	HT1080NT lethal 15µM, HT1080 IDH1KD tx 13µM
O=C(CSc1nc2ccccc2[nH]1)NCc1ccco1	none
Nc1nc(-c2ccc(NC(=O)c3ccco3)cc2)cs1	HT1080NT lethal 7.3µM, HT1080 IDH1KD tx 16µM
NS(=O)(=O)c1ccc(N2CCOCC2)c(C(=O)NCc2cccs2)c1	none
CC(/C=C/c1ccc2c(c1)OCO2)=N\NC(=O)c1ccccc1	none
Nc1ncnc2c1ncn2[C@@H]1O[C@H](C(=O)NCC2CCN(Cc3ccccc3)CC2)[C@@H](O)[C@H]1O	none (no result: Giardia kill)
